Records with an inconclusive call do not appear. A call without a number means that no potency is given here. Activity calls are given as the source filed them. Calls come from the whole dose curve; as a rule, active = well fitted curve in the direction sought with a large enough effect; inconclusive = small, poorly fitted or top-dose-only effect, or another doubt; inactive = no such curve, though single readings can be large or run the other way.
The molecules below were run against Metallo-beta-lactamase type 2 (Klebsiella pneumoniae) (UniProt C7C422) (assay: qHTS to identify inhibitors of the New Delhi Metallo-beta-lactamase (NDM): assay validation screen against the NCATS LOPAC Collection (AID 1794843;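 note: nitrocefin turnover by NDM-1 measured as 485 nm absorbance at plateau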)). Settings: NDM-1 enzyme, nitrocefin hydrolysis, absorbance 485 nm; series mostly up to 38.4 µM.
Sequence of Metallo-beta-lactamase type 2 (Klebsiella pneumoniae) (C7C422 whole entry, looked up): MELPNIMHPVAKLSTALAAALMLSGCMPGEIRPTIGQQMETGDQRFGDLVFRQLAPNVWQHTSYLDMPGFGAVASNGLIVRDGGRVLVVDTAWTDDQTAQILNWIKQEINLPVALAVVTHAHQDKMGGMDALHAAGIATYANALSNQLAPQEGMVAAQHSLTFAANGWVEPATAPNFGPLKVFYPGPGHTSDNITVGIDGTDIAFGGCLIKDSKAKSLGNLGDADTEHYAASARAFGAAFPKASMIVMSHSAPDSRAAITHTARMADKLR
Outline: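 NDM-1 at 2 nM final in 50 mM HEPES pH 7.0, 1 uM ZnSO4, 0.01% Tween20, preincubated with LOPAC compounds pinned in DMSO; 50 uM nitrocefin (stock) added. Hydrolysis read as absorbance at 485 nm in the plateau phase.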

SMILES	Potency
CC(=O)NCCc1c[nH]c2ccc(O)cc12	inactive
CC(C)Cn1c(=O)n(C)c(=O)c2[nH]cnc21	inactive
Cn1ccnc1	inactive
CCN(c1nc(N)c(C(=O)N=C(N)N)nc1Cl)C(C)C	inactive
COc1cc(C(O)CO)ccc1O (centres undefined)	inactive
O=c1oc(Cl)c(Cl)c2ccccc12	inactive
Cc1cc2c(cc1Cl)N(C(=O)Nc1ccnc3ccccc13)CC2	inactive
NC1CONC1=O (centres undefined)	inactive
c1ccc(C(NCCNC(c2ccccc2)c2ccccc2)c2ccccc2)cc1	inactive
CO/N=C(\C(=O)N[C@@H]1C(=O)N2C(C(=O)O)=C(CSc3nc(=O)c(O)nn3C)CSC12)c1csc(N)n1 (some centres undefined)	inactive
CC(C)(CO)Cc1cc(C(C)(C)C)c(O)c(C(C)(C)C)c1	inactive
CNc1cc(NS(=O)(=O)c2ccc(N)cc2)nc(NC)n1	inactive
NCC(O)c1ccc(O)c(O)c1 (centres undefined)	inactive
Nc1ccc(N2C(=O)c3ccccc3C2=O)c(Cl)c1	inactive
CCCCCC(O)CCCC(=O)O (centres undefined)	inactive
N=C(N)c1ccc(N)cc1	inactive
CC(=O)O[C@H]1Cc2ccccc2N(C(N)=O)c2ccccc21	inactive
CC(N)=O	inactive
NCC(O)(CS(=O)(=O)O)c1ccc(Cl)cc1 (centres undefined)	inactive
O=C(O)c1cc(=O)cc(C(=O)O)[nH]1	inactive
N#C/C(=C\c1ccc(O)c(O)c1)C(=O)NCCc1ccccc1	inactive
CCCCCCCCCC(=O)NC(CN1CCOCC1)[C@H](O)c1ccccc1 (some centres undefined)	inactive
N[C@H](C(=O)O)[C@H](O)C(=O)O	inactive
Clc1nccc2c1ccc1ccccc12	inactive

From PubChem BioAssay (NCATS)
